This is a sample that favours compounds with a hit; in the whole collection about 11% have one here.
3T3 cytotox: cytotoxic compounds in NIH 3T3 cells | NIH 3T3 viability, CellTiter-Glo ATP luminescence, 48-72 h | Potency, µM (top dose mostly 96.7 µM), for inactives: at the highest dose activity change, negative = cytotoxicity, most hits filed as inhibitors | 4.3% of 94,000 active; further: nearly all actives have a fitted effect of over 55% in size
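ATP-dependent luminescence (CellTiter-Glo) served as the viability signal for NIH 3T3 cells treated with compound for 48 or 72 hr at 37 °C.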
HEK cytotox: HEK 293 cell cytotoxicity; HEK 293 viability, ATP luminescence (CellTiter-Glo), 48-72 h; Potency, µM (doses to about 115 µM), inactives show top-dose activity change, negative = cytotoxicity, actives largely listed as inhibitors; 6.6% of 94,000 active; further: nearly all actives have a fitted effect of over 60% in size
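Pintool-delivered compounds were incubated with HEK 293 cells (250 cells/well) at 37 degree Celsius for 48 or 72 hr. ATP-dependent luminescence (CellTiter-Glo) then reported remaining viable cells.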
NPR1 antag: human Npr1 receptor antagonism. HEK293 hNpr1 GloSensor cGMP, ANP-stimulated luminescence. P16066. AID 1347048. 1.6% of 76,000 active. Potency, µM (doses to about 46.3 µM), inactives show at the top dose activity change, negative = inhibition, usual class: inhibitors; calls by dose curve; further: nearly all actives have a fitted effect of over 60% in size
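HEK293 cells stably expressing human Npr1 and cGMP GloSensor pGS-40F, loaded 2 h with 2% GloSensor reagent, given compound 30 min at room temperature. Luminescence read before and 20 min after 0.1 nM hNppA.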
FLuc inh: Photinus pyralis luciferase inhibition. purified P. pyralis luciferase, luminescence, biochemical. Potency, µM (top dose mostly 115 µM), actives largely listed as inhibitors. 2.5% of 76,000 active. AID 1347043; further: nearly all actives have a fitted effect of over 65% in size
Target sequence (P08659 whole entry, looked up): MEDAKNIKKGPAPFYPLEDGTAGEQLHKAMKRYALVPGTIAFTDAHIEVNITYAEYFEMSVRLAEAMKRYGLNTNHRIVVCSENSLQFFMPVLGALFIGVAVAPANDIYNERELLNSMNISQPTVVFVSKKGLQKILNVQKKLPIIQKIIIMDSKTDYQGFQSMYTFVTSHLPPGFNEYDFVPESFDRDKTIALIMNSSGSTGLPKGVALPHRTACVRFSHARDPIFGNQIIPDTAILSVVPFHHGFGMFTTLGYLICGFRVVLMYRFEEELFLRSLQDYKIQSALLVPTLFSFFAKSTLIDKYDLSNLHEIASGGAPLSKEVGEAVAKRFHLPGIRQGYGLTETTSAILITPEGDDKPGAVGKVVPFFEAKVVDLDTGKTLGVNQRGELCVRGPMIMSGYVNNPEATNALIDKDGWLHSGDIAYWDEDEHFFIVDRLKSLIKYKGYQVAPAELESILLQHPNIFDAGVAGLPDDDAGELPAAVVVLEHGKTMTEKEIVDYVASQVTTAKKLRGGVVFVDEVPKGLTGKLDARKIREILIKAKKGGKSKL
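Cell-free enzyme assay, 10nM P. pyralis luciferase, luciferin and ATP each at 10uM. Inhibition profiled over a 6-point titration, read as luminescence.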
Active calls of the source: *; i = inactive; ? = inconclusive; · = not tested or not shown; [ ] = remark or other dose. Unless noted, the call rests on the fitted dose curve; in most records, active means well fitted curve in the direction sought with a large enough effect; inconclusive means small, poorly fitted or top-dose-only effect, or another doubt; inactive means no such curve, though single readings can be large; an effect the other way counts as inactive or inconclusive. On the % scale 0 is the no-effect control and ±100 the full control effect; potency means the concentration at half of the fitted maximal effect.

SMILES	3T3 cytotox	HEK cytotox	NPR1 antag	FLuc inh
Cc1cccc(-c2ccccc2C=O)c1	3%[174 µM]	-10%[230 µM]	·	·
COc1ccccc1C(=O)N1CC(CNc2cccnc2)C2(C1)CN(c1ccccc1)C2 (stereo unspecified)	?	?	-6%[70.6 µM]	i
Cc1cccc(OCC(=O)Nc2ccc(-c3nnc4n3CCCC4)cc2)c1	?	-16%	-5%	i
Cc1cccc(C)c1OC1CN(c2cc(C3CC(O)C3)nc(N)n2)C1 (stereo unspecified)	-21%	35µM*	-7%	i
COc1ccc(-c2ccc(C(=O)Nc3ccccc3F)c(Cl)c2)nn1	-26%	?	·	·
COc1ccc(-n2c(=O)c3c(n2Cc2ccccc2)CN(C(=O)COc2ccccc2)CC3)cc1	40µM*	-7%	-3%	i
O=C(c1ccsc1)N1CC2CC(C1)[C@H]1CCCC(=O)N1C2 (stereo partly specified)	i	2%	2%	i
CNC(=O)N1CCCC1c1nc(C2CN(S(=O)(=O)c3c(C)noc3C)C2)no1 (stereo unspecified)	-17%	3%	·	·
COc1ccc(-c2cc3c(cn2)CN(CCc2ccccc2)CCN3)cc1OC	40µM*	63µM*	-19%[70.6 µM]	71µM*
CCCCc1ccc(NC(=O)CN2C(=O)NC(c3ccccc3OCC)C3=C2COC3=O)cc1 (stereo unspecified)	32µM*	32µM*	-2%	i
Cc1ncsc1C(=O)N1CCC2(CC1)OC(=O)N(Cc1ccccc1)C2(C)c1cccnc1 (stereo unspecified)	22µM*	i	4%	i
COc1cccc(-c2cc3c(ccn3Cc3cccnc3)c(C3=CCOCC3)n2)c1OC	71µM*	100µM*	0%[70.6 µM]	i
Cc1ccccc1-c1nc(N2CCOCC2)cc2c1CN(Cc1cnn(C)c1)C2=O	?	?	0%[70.6 µM]	i
CC1=C[C@@H](CNC(=O)c2ccncc2)[C@H](C(C)C)C[C@H]1Cc1nnc(-c2ccncc2)o1	?	79µM*	?	i
COc1cccc(NC(=O)c2ccnc(-c3nnc4ccc(N(C)C)nn34)c2)c1	32µM*	?	-1%[70.6 µM]	i
COc1ccccc1CN1CCC[C@H]1c1nc(-c2ccc(F)cn2)no1	-21%[174 µM]	18µM*	4%[70.6 µM]	i
CN(C)[S+](=O)([O-])c1ccc2c(c1)OCCN(Cc1ccc(F)cc1)C2	?	?	-20%[70.6 µM]	i
Fc1ccc(CN2Cc3[nH]cnc3C[C@H]2c2nc(-c3ccccc3)no2)cc1	79µM*	100µM*	-16%[70.6 µM]	45µM*
Clc1cccc(CN2CC[C@H](c3nc4ccccc4s3)C2)c1	?	100µM*	3%[70.6 µM]	50µM*
CN1CCCCCCN(S(=O)(=O)c2cccc(F)c2)[C@H]2CCC[C@H]2C1=O	?	-27%	-8%	i
Cn1nc(C2CC2)cc1N[S+](=O)([O-])c1ccccc1	-15%[138 µM]	2%[172 µM]	·	·
Cn1c(CNC(=O)C2Cn3cccc3C(=O)N2Cc2ccccc2)nc2ccccc21 (stereo unspecified)	32µM*	?	-11%	i
Cc1cccc(-c2nc3ccc(C(=O)NCCc4ccccc4)cc3o2)n1	?	100µM*	·	·
Cc1nc2c(c(-c3ccc(Cl)cc3)n1)CN([S+](=O)([O-])c1ccsc1)CC2	22µM*	-28%	12%	i
Cc1nncn1C1CN(S(=O)(=O)c2ccccc2F)C1	1%	i	·	·
SMILES	3T3 cytotox	HEK cytotox	NPR1 antag	FLuc inh
CSCCNC(=O)C1CCN(c2nc3ncccc3o2)CC1	-10%[138 µM]	-1%[172 µM]	·	·
O=C(c1ccccc1Cl)N1CCN(c2ccc3nnc(C4CC4)n3n2)CC1	-25%	-2%	·	·
CN1CCCC2(C1)CN(C)c1ccc(C(=O)NCC3CCCCC3)cc12 (stereo unspecified)	89µM*	112µM*	4%[70.6 µM]	i
Cc1cccc(CNC(=O)C2Cn3cccc3C(=O)N2Cc2cccnc2)c1 (stereo unspecified)	-5%	i	-3%	i
CC(=O)N1CCC(CC(=O)N2C[C@@H](Oc3ccccc3)C[C@H]2C(=O)NC2CC2)CC1	-19%	-7%	·	·
CC1(CNc2ccccc2)COc2ccc(C(=O)NCc3ccc(F)cc3)cc2N1 (stereo unspecified)	45µM*	71µM*	-19%[70.6 µM]	i
